Calls of active or inactive are those of the source.

This is an account of results in PubChem BioAssay.

Assay [1] can be described thus: small molecules captured by biotinylated probe aFSTL3 – biochemical, small-molecule microarray, fluorescence 635/667, stem cell growth factor project, primary screen (AID 1064).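 Note: measures binding of the biotinylated anti-FSTL3 antibody to printed compounds.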 Conditions: higher = more signal.
Assay [2] in a line: binders from COS7 lysate, DM2A8 probe, primary screen, torsin A project, cell lysate, small-molecule microarray, fluorescence 635/667 (AID 1065). The conditions noted are these: higher = more signal, COS7 lysate expressing mutant human TOR1A.
Assay [3] is described as follows: small molecules captured by biotinylated probe aFGF2 – biochemical, small-molecule microarray, fluorescence 635/667, stem cell growth factor project, primary screen (AID 1067).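 Note: measures binding of biotinylated aFGF2 protein to printed compounds on slides; z-score merges feature fluorescence and signal-to-noise across triplicate slides.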 Conditions: higher = more signal.
Assay [4] can be described thus: small molecules captured by biotinylated probe aFGF10 – biochemical, small-molecule microarray, fluorescence 635/667, stem cell growth factor project, primary screen (AID 1071).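 Note: score merges 667 nm spot intensity and signal to noise from triplicate slides.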 Conditions: higher = more signal.
For assay [5], the target named is Neurogenic locus notch homolog protein 2 (Homo sapiens) (UniProt Q04721). Kind of assay: small molecules binding Notch2 protein – biochemical, small-molecule microarray, 635 nm fluorescence, stem cell growth factors, primary screen (AID 1073). The conditions noted are these: higher = more signal.
Assay [6] deals with Pro-neuregulin-1, membrane-bound isoform (Homo sapiens) (UniProt Q02297). Nature of the assay: small molecules binding neuregulin-1 protein – biochemical, small-molecule microarray, fluorescence 635/667, psychiatric disease protein project, primary screen (AID 1075).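 Note: score combines 667 nm spot fluorescence with signal to noise.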 Conditions: NRG1 binding, 635 nm fluorescence, higher = more signal.
The subject of assay [7] is Neuregulin-1 EGF-like domain. Nature of the assay: small molecules binding NRG1 EGF domain – biochemical, small-molecule microarray, 635 nm fluorescence, primary screen (AID 1081).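 Note: binding of the protein to compounds printed on small-molecule microarray slides.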 The conditions noted are these: higher = more signal.
Assay [8] is described as follows: FRG1 expression reporter modulators in myotubes – cell-based, C2C12 myotubes, firefly/Renilla luciferase, luminescence, FRG1 inhibition for FSHD, primary screen (AID 1084). Conditions: FRG1 promoter luciferase, higher = more signal, called active from +8 up or from −8 down.
A short description of assay [9]: small molecules captured by biotinylated probe aFST – biochemical, small-molecule microarray, fluorescence 635/667, stem cell growth factor project, primary screen (AID 1086).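 Note: score merges 667 nm fluorescence with signal-to-noise of each printed compound spot.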 Conditions: higher = more signal.
The nature of assay [10]: binders of probe aHhip on microarray, primary screen, stem cell growth factor project, biochemical, small-molecule microarray, fluorescence 635/667 (AID 1087).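 Note: score merges spot fluorescence at 667nm with spot signal to noise ratio.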 The conditions noted are these: higher = more signal.
Assay [11] relates to PRMT1 (protein arginine N-methyltransferase 1). Nature of the assay: small molecules binding arginine methyltransferase PRMT1 – biochemical, small-molecule microarray, 635 nm fluorescence, primary screen (AID 1088).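 Note: binding of Prmt1 protein to compounds spotted on small-molecule microarray slides.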 Conditions: higher = more signal.
Assay [12] can be described thus: growth effects on S. cerevisiae YJM789 – YJM789 clinical isolate, OD600, 24 h, basal, primary screen (AID 1089).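 Note: growth of clinical yeast isolate S. cerevisiae YJM 789 seeded 1000 cells per well; test concentration not given here.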 The conditions noted are these: higher = more signal, called active from +8 up or from −8 down.
Assay [13] is described as follows: S. pombe growth modifiers, basal conditions – strain 972, OD600, 24 h, no modulator, primary screen (AID 1090).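 Note: basal condition with compound alone and no growth modifier present; test concentration not given here.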 The conditions noted are these: S. pombe 972 growth, higher = more signal, called active from +8 up or from −8 down.
The nature of assay [14]: budding yeast growth modifiers under rapamycin – strain BY4716, OD600, 96 h, primary screen (AID 1091). Note: test concentration not given here. The conditions noted are these: S. cerevisiae BY4716 + rapamycin, higher = more signal, called active from +8 up or from −8 down.
Assay [15] concerns the target Torsin-1A-interacting protein 2 (Homo sapiens) (UniProt Q8NFQ8). Nature of the assay: small molecules binding lysate-expressed LULL1 – cell lysate, human LULL1 lysate, 635/667 nm fluorescence, primary screen (AID 1092).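 Note: probe is lysate of COS7 cells overexpressing human LULL1; score merges per-feature 667 nm fluorescence with signal-to-noise.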 Conditions: small-molecule microarray, hLULL1 lysate binding, 635 nm fluorescence; higher = more signal.
A short description of assay [16]: optical density change of DRC41 E. coli – strain DRC41, OD650, 24 h, E. coli filamentation project, primary screen (AID 1093).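 Note: MC1000 strain lacking acrAB efflux and sulA so SOS filamentation is blocked; test concentration not given here.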 The conditions noted are these: E. coli DRC41 growth, higher = more signal, called active from +8 up or from −8 down.
Assay [17] is described as follows: probe aLefty2 binding to arrayed compounds – biochemical, biotinylated probe, 635/667 nm fluorescence, primary screen (AID 1094).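 Note: score merges spot fluorescence near 667 nm with spot signal-to-noise ratio.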 The conditions noted are these: small-molecule microarray, higher = more signal.
In assay [18] the test system is Noggin (protein binding on small-molecule microarray). Kind of assay: small molecules binding Noggin protein – biochemical, 635/667 nm fluorescence, primary screen (AID 1095).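 Note: score merges 667 nm feature fluorescence with signal to noise over triplicate slides.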 The conditions noted are these: 635 nm fluorescence, higher = more signal.
For assay [19], the target named is Neurogenic locus notch homolog protein 3 (Homo sapiens) (UniProt Q9UM47). Kind of assay: small molecules binding NOTCH3 protein – biochemical, 635/667 nm fluorescence, primary screen (AID 1096). Conditions: small-molecule microarray, 635 nm fluorescence, higher = more signal.
Assay [20] in a line: probe aEGFR binding to arrayed compounds – biochemical, biotinylated probe, 635/667 nm fluorescence, primary screen (AID 1097).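 Note: probe is a biotinylated anti-EGFR antibody binding compounds printed on slides; score combines fluorescence near 667 nm and signal to noise of each spot.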 Conditions: small-molecule microarray, higher = more signal.

Sequence of Neurogenic locus notch homolog protein 2 (Homo sapiens) (Q04721 whole entry, looked up, canonical isoform): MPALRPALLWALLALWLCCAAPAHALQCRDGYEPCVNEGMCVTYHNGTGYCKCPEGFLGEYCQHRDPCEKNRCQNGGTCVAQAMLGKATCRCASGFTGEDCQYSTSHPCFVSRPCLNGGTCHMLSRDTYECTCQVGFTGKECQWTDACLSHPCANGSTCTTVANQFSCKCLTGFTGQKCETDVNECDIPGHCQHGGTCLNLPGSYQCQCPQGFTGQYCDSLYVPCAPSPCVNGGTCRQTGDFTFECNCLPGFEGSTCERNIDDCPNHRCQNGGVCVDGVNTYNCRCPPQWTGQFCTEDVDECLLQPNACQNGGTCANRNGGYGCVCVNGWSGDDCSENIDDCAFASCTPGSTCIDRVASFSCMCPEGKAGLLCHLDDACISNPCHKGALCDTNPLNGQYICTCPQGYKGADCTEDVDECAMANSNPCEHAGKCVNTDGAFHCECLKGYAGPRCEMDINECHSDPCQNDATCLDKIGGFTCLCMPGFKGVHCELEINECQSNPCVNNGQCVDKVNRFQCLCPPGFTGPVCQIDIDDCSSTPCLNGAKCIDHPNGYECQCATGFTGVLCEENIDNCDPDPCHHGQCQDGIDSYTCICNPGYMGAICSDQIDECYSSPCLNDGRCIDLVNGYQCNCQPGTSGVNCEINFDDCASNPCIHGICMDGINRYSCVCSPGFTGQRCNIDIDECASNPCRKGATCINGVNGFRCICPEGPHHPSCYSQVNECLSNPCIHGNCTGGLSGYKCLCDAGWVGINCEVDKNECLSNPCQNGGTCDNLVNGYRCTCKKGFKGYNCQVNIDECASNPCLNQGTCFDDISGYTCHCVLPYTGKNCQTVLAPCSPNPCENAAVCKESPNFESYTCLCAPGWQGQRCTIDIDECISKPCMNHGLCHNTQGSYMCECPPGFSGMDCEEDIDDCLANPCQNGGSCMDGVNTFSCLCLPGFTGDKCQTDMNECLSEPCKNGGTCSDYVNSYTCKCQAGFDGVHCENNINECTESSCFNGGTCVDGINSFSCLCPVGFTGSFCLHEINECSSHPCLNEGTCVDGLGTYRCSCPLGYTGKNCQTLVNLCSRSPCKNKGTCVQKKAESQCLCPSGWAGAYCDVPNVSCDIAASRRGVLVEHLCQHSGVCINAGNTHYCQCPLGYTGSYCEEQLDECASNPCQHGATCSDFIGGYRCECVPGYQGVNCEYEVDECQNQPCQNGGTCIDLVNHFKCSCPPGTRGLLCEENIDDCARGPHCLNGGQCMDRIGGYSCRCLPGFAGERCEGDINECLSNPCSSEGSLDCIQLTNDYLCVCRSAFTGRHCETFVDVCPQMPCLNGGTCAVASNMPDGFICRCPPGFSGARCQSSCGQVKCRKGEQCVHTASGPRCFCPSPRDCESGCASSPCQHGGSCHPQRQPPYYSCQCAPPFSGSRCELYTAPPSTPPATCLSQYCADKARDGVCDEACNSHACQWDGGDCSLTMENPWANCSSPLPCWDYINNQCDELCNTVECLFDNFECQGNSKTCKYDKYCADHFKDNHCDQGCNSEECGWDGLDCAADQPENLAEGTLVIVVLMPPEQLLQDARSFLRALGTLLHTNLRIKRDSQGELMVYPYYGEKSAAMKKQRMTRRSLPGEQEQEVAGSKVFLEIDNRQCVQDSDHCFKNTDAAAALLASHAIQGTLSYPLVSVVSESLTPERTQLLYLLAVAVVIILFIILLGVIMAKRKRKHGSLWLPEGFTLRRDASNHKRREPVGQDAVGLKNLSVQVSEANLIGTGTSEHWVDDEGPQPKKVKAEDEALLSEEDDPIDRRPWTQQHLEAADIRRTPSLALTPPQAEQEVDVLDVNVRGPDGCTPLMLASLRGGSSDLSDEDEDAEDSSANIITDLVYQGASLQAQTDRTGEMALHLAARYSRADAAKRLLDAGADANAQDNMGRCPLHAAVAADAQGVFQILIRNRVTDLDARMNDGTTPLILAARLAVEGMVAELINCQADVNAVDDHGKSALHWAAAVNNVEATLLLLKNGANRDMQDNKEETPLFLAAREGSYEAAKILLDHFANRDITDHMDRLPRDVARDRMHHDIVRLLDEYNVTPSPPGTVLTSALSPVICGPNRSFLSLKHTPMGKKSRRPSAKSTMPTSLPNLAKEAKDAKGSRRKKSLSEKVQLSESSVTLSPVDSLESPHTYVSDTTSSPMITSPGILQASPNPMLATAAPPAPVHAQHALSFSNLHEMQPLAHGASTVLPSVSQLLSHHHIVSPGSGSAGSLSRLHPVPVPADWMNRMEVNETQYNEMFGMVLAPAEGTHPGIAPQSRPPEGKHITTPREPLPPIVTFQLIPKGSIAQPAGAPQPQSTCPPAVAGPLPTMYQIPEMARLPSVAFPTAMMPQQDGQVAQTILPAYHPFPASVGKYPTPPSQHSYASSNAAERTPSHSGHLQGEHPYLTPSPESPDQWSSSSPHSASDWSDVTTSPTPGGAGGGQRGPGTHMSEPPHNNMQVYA
Sequence of Pro-neuregulin-1, membrane-bound isoform (Homo sapiens) (Q02297 whole entry, looked up, the tested form may be a part, canonical isoform): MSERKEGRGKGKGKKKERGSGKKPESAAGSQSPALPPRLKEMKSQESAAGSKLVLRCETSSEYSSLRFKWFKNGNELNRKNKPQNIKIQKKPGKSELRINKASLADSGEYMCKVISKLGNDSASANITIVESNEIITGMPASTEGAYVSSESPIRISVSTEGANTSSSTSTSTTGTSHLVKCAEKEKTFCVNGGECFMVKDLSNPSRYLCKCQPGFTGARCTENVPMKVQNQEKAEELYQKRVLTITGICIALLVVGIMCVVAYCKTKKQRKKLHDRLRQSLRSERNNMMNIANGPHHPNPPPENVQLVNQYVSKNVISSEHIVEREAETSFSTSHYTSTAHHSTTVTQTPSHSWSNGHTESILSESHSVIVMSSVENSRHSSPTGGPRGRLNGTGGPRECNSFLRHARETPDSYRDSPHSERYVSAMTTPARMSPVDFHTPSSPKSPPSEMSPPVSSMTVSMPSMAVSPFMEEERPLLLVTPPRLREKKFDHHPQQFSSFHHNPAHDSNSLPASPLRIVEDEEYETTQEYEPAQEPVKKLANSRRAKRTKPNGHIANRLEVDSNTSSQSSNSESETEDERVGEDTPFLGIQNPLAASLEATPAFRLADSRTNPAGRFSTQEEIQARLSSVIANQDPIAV
Sequence of Torsin-1A-interacting protein 2 (Homo sapiens) (Q8NFQ8 whole entry, looked up): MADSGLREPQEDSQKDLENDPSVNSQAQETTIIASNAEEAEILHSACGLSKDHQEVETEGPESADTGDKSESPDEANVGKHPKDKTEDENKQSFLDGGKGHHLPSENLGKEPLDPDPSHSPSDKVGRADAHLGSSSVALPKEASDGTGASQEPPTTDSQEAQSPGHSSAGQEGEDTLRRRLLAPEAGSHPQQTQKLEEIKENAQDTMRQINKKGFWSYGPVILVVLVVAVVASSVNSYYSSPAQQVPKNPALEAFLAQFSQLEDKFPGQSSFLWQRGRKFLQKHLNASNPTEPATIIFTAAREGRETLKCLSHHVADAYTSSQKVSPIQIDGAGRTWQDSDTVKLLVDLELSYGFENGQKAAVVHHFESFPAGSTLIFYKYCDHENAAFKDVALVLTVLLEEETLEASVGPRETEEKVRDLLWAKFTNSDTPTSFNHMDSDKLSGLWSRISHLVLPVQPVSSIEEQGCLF

Regarding `COCCOC(=O)N1C(=O)[C@@]2(c3ccccc31)[C@H](C(=O)Nc1nc3ccccc3s1)[C@H]1C(=O)O[C@H](c3ccccc3)[C@H](c3ccccc3)N1[C@@H]2c1ccc(OCCO)cc1`, the composite z-score was 0.001 in assay [1]; 0.686 in assay [2]; -0.0426 in assay [3]; 0.738 in [4]; 0.907 in assay [5]; 0.897 in assay [6]. For the same compound, the composite z-score was 1.18 in assay [7]; 0.381 in assay [9]; -0.117 in assay [10]; 1.54 in [11]; 3.23 in [15]; -0.0767 in [17]. Moreover, the composite z-score in assay [18] is 1.76; in assay [19], 1.13; in assay [20], -0.0581. In addition, the z-score in assay [8] is 2.77 (inactive); in assay [12], 1.13 (inactive); in assay [13], 1.36 (inactive); in assay [14], 3.37 (inactive); in [16] it was 1.07 (inactive).
Take `COc1cc2c(cc1O)C(C)N(Cc1cccc(OC(F)(F)F)c1)CC2` (stereo not given): the composite z-score in assay [1] was 0.067; in [2], -0.142; in [3] it was 0.139; in assay [4], 0.953; in assay [5], 1.23; in assay [6], 2.13. Also, the composite z-score in assay [7] is 1.47; in assay [9], 0.226; in assay [10], -0.205; in assay [11], 1.42; in assay [15], 3.02; in [17], -0.0719. The composite z-score was 0.205 in assay [18], 0.76 in assay [19] and -0.0697 in assay [20]. In addition, the z-score is 0.734 (inactive) in assay [8]; -0.167 (inactive) in assay [12]; -2.4 (inactive) in assay [13]; -1.09 (inactive) in [14]; -1.26 (inactive) in assay [16].
In the case of `COC(=O)C(CC#Cc1ccc2c(c1)[C@]1(C(=O)N2)[C@H](c2ccc(OCCO)cc2)N2[C@H](c3ccccc3)[C@H](c3ccccc3)OC(=O)[C@H]2[C@@H]1C(=O)NC[C@H](O)c1ccccc1)C(=O)OC`, the composite z-score was 0.194 in [1]; 0.855 in assay [2]; -0.0011 in assay [3]; 1.12 in [4]; 0.694 in assay [5]; 1.29 in [6]. Further, the composite z-score in assay [7] was 1.26; in assay [9] it was -0.0592; in assay [10] it was 0.0274; in assay [11], 1.54; in [15], 2.41; in assay [17] it was -0.141. For the same compound, the composite z-score is 0.617 in assay [18], 0.908 in [19] and -0.0856 in assay [20]. For the same compound, the z-score in [8] was 1.03 (inactive); in assay [12], 2.37 (inactive); in assay [13], 0.31 (inactive); in assay [14] it was 7.43 (inactive); in assay [16], 1.89 (inactive).
Take `CCOC(=O)[C@H]1C[C@H]2O[C@@]23C[C@H]1C(=O)N1CCCC1[C@@H]3O[Si](C)(C)C(C)(C)C` (stereo not given in full): the composite z-score in [1] is -0.328; in [2], -0.537; in [3], -0.104; in assay [4], -0.101; in assay [5], -0.547; in assay [6] it was -0.333. Further, the composite z-score was -0.76 in assay [7]; 0.0204 in [9]; 0.0274 in assay [10]; 0.105 in assay [11]; -0.0341 in assay [15]; 0.807 in [17]. Also, the composite z-score in [18] was 0.478; in assay [19], -0.288; in assay [20] it was -0.149. In addition, the z-score is -0.184 (inactive) in assay [8]; -0.938 (inactive) in [12]; -3.58 (inactive) in assay [13]; -1.12 (inactive) in assay [14]; -0.788 (inactive) in [16].
With `COc1ccc([Si](C)(C)[C@H]2[C@H](CCn3cc(CCO)nn3)O[C@@]3(C(=O)N(Cc4ccc(N5CCOC5=O)cc4)c4ccccc43)[C@@H]2C)cc1`, the composite z-score in [1] is 0.102; in [2], 1.38; in assay [3], -0.0158; in assay [4] it was 0.44; in assay [5], 0.14; in assay [6], 1.51. For the same compound, the composite z-score in assay [7] is 1.07; in [9] it was 0.147; in assay [10] it was -0.236; in assay [11], 1.37; in assay [15], 1.31; in assay [17], -0.103. Further, the composite z-score was 0.42 in assay [18], 0.928 in assay [19] and -0.212 in assay [20]. Moreover, the z-score was -3.54 (inactive) in assay [8]; 1.02 (inactive) in [12]; 0.928 (inactive) in [13]; 4.55 (inactive) in assay [14]; 1.01 (inactive) in assay [16].
